Experimental findings from PubChem BioAssay AID602393 (Broad Institute, 2012) are described below.

In all, about 350,000 compounds went through this assay and about 7,000 (2%) were called active. Cut-off read from the data, not from the text of the source: active = activation above about 40%; inconclusive = no clear call, values can overlap the other calls; inactive = below that. The sample as a whole holds a higher share of actives than the screen did.

The experiment can be described thus: raisers of Bmi1 knock-in reporter signal – mouse ES cells, Bmi1 luciferase knock-in, single point, esBAF inhibitor project, primary screen (AID 602393).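 Note: 0% = median of the plate's neutral control wells and 100% = double that signal; a rise in the Bmi1 reporter signal indicates esBAF inhibition.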 Conditions: 24 h, at 12.5 µM, hits give high values, 100% = twice the neutral-well signal.
Regarding `COc1cccc(NC(=O)Nc2ccc(F)cc2)c1`, the reporter increase is 47.9% (active).
In the case of `COc1ccc(S(=O)(=O)N[C@@H]2CC[C@@H](CC(=O)NCCc3ccccc3)O[C@@H]2CO)cc1`, the reporter increase is 3.19% (inactive).
Regarding `C1=C(CCNc2ncnc3c2cnn3-c2ccccc2)CCCC1`, the reporter increase was 69.7% (active).
Under `O=C(/C=C/c1ccco1)NC(=S)N1CCCCC1` stands 11.3% (inactive); under `Cc1ccc(C(=O)COC(=O)CCN2C(=O)C3C4CCC(C4)C3C2=O)cc1C` (stereo not drawn), 0.309% (inactive); under `C(=N/N1CCN(c2ccccc2)CC1)/c1cccs1`, 45.3% (active).
As for `CCOc1ncccc1C(=O)OCC(=O)c1c[nH]c2ccccc12`, the reporter increase is 5.19% (inactive).
With `CC(C)NC(=O)N(C)C[C@@H]1OCc2ccccc2-c2c(n(C)c3ccccc23)C(=O)N([C@@H](C)CO)C[C@H]1C` the figure was -0.481% (inactive).
Under `O=C(COc1ccc([N+](=O)[O-])cc1Cl)Nn1cnnc1` stands -5.37% (inactive); under `Cc1ccc(Cc2nc(-c3cccc(C)c3)no2)cc1`, 60.8% (active); under `CC(OC(=O)c1cc2ccccc2[nH]1)C(=O)N(C)c1ccccc1` (stereo not drawn), 7.66% (inactive).
With `Cc1ccc(-c2csc(NC(=O)C3=COCCO3)n2)cc1C` the figure was 43.9% (active); with `Cc1nonc1C(=O)N/N=C/c1ccc(O)cc1`, 50.7% (active); with `O=C(C[C@H]1CC[C@H]2[C@@H](COC[C@@H](O)CN2S(=O)(=O)c2cccc(Cl)c2)O1)NC1CCCC1`, 0.9% (inactive).
Consider `Cc1nn(C(C)C(=O)NCCC2=CCCCC2)c(=O)c2nn(-c3ccccc3)c(C)c12` (stereo not drawn), for which the reporter increase was 21% (inactive).
Take `CC(=O)c1c(C)[nH]c(C(=O)OCC(=O)Nc2c(C)cccc2C)c1C`: the reporter increase is -23.7% (inactive).
Under `CCC(=O)N(C)C[C@@H]1Oc2cc(-c3ccc(C#N)cc3)ccc2S(=O)(=O)N([C@@H](C)CO)C[C@@H]1C` stands 2.37% (inactive); under `O=C(Nc1cccc(C(=O)O)c1)/C(=C\c1ccccc1)NC(=O)c1ccc(Br)o1`, -2.41% (inactive); under `CO[C@@H]1CN(C)C(=O)c2cc(NC(=O)c3ccc4c(c3)OCO4)ccc2OC[C@H](C)N(CCC(F)(F)F)C[C@H]1C`, 1.54% (inactive).
In the case of `COc1ccccc1S(=O)(=O)N[C@@H]1CC[C@@H](CCn2cc(C3CCCCC3)nn2)O[C@H]1CO`, the reporter increase was 4.02% (inactive).
With `CN(Cc1ccccc1)c1nc2c(c(=O)[nH]c(=O)n2C)n1CCSc1nc2ccccc2[nH]1` the figure was 5.78% (inactive); with `Cc1csc(NC(=O)CN2CCCCCC2)n1`, -1.61% (inactive).
With `CCCC(=O)Nc1ccc2c(c1)OC[C@@H](C)N(Cc1ccccc1F)C[C@@H](C)[C@H](OC)CN(C)C2=O` the figure was -2.03% (inactive).
